Reference: PubChem BioAssay (NCI)
Compounds without any hit were thinned out: in the full panel of roughly 83,000, 20% have a hit.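 48-hour exposure, single concentration, 96-well plates; percent growth endpoint where 0 means no net growth. Active: below 10.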 Activity calls are given as the source filed them.

Tests used:
Test in all cases: NCI-60 one-dose screen, 48 h (100 = growth as untreated, 0 = no growth, -100 = all killed)
Conditions in all cases: 10 µM unless noted
SR leukemia = system: SR leukemia
RPMI-8226 leukemia = system: RPMI-8226 leukemia
OVCAR-8 ovarian = system: OVCAR-8 ovarian
OVCAR-5 ovarian = system: OVCAR-5 ovarian
OVCAR-4 ovarian = system: OVCAR-4 ovarian
SK-OV-3 ovarian = system: SK-OV-3 ovarian
IGROV1 ovarian = system: IGROV1 ovarian
OVCAR-3 ovarian = system: OVCAR-3 ovarian
HS 578T breast = system: HS 578T breast
NCI/ADR-RES ovarian = system: NCI/ADR-RES ovarian
T-47D breast = system: T-47D breast
BT-549 breast = system: BT-549 breast
MDA-MB-435 melanoma = system: MDA-MB-435 melanoma
SW-620 colon = system: SW-620 colon
MCF7 breast = system: MCF7 breast
HCT-116 colon = system: HCT-116 colon
HCC-2998 colon = system: HCC-2998 colon
KM12 colon = system: KM12 colon
MOLT-4 leukemia = system: MOLT-4 leukemia

Measured: growth

CC(=O)OCc1cc[c]([Hg][Cl])o1
active: SR leukemia -20.3% | OVCAR-3 ovarian 0.253%
inactive: RPMI-8226 leukemia 26.4% | OVCAR-8 ovarian 36.8% | OVCAR-5 ovarian 43.9% | OVCAR-4 ovarian 62.9% | SK-OV-3 ovarian 71% | IGROV1 ovarian 11.3% | HS 578T breast 57.5% | NCI/ADR-RES ovarian 77.1% | T-47D breast 17.8% | BT-549 breast 14.3% | MDA-MB-435 melanoma 29.4% | SW-620 colon 25.4% | MCF7 breast 20.2% | HCT-116 colon 35.7% | HCC-2998 colon 76.4% | KM12 colon 91.8%

CN(CCCCN(C)CCOS(C)(=O)=O)CCOS(C)(=O)=O
inactive: MOLT-4 leukemia 28% | RPMI-8226 leukemia 90.8% | OVCAR-8 ovarian 72.6% | OVCAR-5 ovarian 97.6% | SK-OV-3 ovarian 86.7% | IGROV1 ovarian 65.8% | OVCAR-3 ovarian 103% | HS 578T breast 95.3% | NCI/ADR-RES ovarian 76.3% | T-47D breast 81.1% | MDA-MB-435 melanoma 101% | SW-620 colon 74.1% | MCF7 breast 71.2% | HCT-116 colon 81.4% | HCC-2998 colon 58.4% | KM12 colon 95.1%

NC(=O)c1c(Br)n(C2OC(CO)C(O)C2O)c2ncnc(N)c12 (stereo not given)
inactive: OVCAR-5 ovarian 24.4% | OVCAR-4 ovarian 16.1% | HCC-2998 colon 18.4%
active: OVCAR-8 ovarian 5.8% | SK-OV-3 ovarian -8.9% | IGROV1 ovarian -48.3% | OVCAR-3 ovarian -43.3% | HS 578T breast -8.41% | NCI/ADR-RES ovarian 8.09% | T-47D breast -14.7% | BT-549 breast -16.1% | MDA-MB-435 melanoma 1.13% | SW-620 colon 1.1% | MCF7 breast -18.6% | HCT-116 colon 3.73% | KM12 colon -8.13%

CC1(C)N=C(N)N=C(N)N1c1cccc(CCCCc2ccc(Cl)c(S(=O)(=O)F)c2)c1
inactive: MOLT-4 leukemia 38.3% | RPMI-8226 leukemia 45.7% | OVCAR-8 ovarian 19.4% | OVCAR-5 ovarian 49.6% | OVCAR-4 ovarian 50.5% | SK-OV-3 ovarian 72.8% | OVCAR-3 ovarian 47.1% | HS 578T breast 83.9% | NCI/ADR-RES ovarian 104% | T-47D breast 86.6% | BT-549 breast 51.8% | MDA-MB-435 melanoma 35.8% | SW-620 colon 30.9% | MCF7 breast 28.8% | HCT-116 colon 17.7% | HCC-2998 colon 35.1% | KM12 colon 22.3%

O=[As](O)(O)c1ccccc1[As](=O)(O)O
inactive: SR leukemia 91.3% | RPMI-8226 leukemia 109% | OVCAR-8 ovarian 99.7% | OVCAR-5 ovarian 92.6% | SK-OV-3 ovarian 111% | IGROV1 ovarian 135% | OVCAR-3 ovarian 103% | HS 578T breast 114% | NCI/ADR-RES ovarian 104% | BT-549 breast 116% | MDA-MB-435 melanoma 98.8% | SW-620 colon 112% | MCF7 breast 98% | HCT-116 colon 107% | HCC-2998 colon 101% | KM12 colon 105%

Clc1ccc2nnnn2n1
active: OVCAR-3 ovarian -3.95% | MDA-MB-435 melanoma -1.91% | HCT-116 colon -15.9% | KM12 colon -38%
inactive: MOLT-4 leukemia 17.3% | OVCAR-8 ovarian 74.1% | OVCAR-5 ovarian 67.1% | OVCAR-4 ovarian 37.8% | SK-OV-3 ovarian 92% | HS 578T breast 89.6% | NCI/ADR-RES ovarian 59.2% | T-47D breast 57.4% | BT-549 breast 29.1% | SW-620 colon 24.5% | MCF7 breast 19.2%

C#Cc1ccc2c(c1)C(c1ccccc1F)=NCC(=O)N2C
inactive: MOLT-4 leukemia 42.8% | RPMI-8226 leukemia 71.9% | OVCAR-8 ovarian 63.9% | OVCAR-5 ovarian 85.5% | OVCAR-4 ovarian 84.9% | SK-OV-3 ovarian 34% | OVCAR-3 ovarian 12.1% | HS 578T breast 64.1% | NCI/ADR-RES ovarian 16.6% | T-47D breast 40.9% | BT-549 breast 47.2% | MDA-MB-435 melanoma 10.2% | SW-620 colon 30.3% | MCF7 breast 19.7% | HCT-116 colon 17.3% | HCC-2998 colon 65.2% | KM12 colon 27.8%
